Some test systems named below: DU-145 prostate; K-562 leukemia; MALME-3M melanoma; MDA-MB-231 breast; RXF 393 renal; SF-268 CNS; SF-295 CNS; SF-539 CNS; UACC-257 melanoma; M14 melanoma; HCT-15 colon; HT29 colon; SNB-75 CNS; SNB-19 CNS; U251 CNS; PC-3 prostate; SK-MEL-5 melanoma; UACC-62 melanoma; LOX IMVI melanoma; SK-MEL-28 melanoma.
Assay in all cases: NCI-60 one-dose screen, 48 h (100 = growth as untreated, 0 = no growth, -100 = all killed)
What all share (details): 10 µM unless noted

This is part of a sample that, as a whole, favours compounds with a hit. Of some 83,000 tested, about 20% had one in any assay.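 Percent growth is the endpoint: 0 to 100 indicates growth inhibition (40 means 60% inhibition), 0 means no net growth, and negative values indicate cell death.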 Values without a mark were called inactive. Calls of active or inactive are those of the source. Rule for the calls: active = growth percent below 10; inactive = the rest.

Take `CCN(CC)c1nc(SCC(=O)Nc2nc3ccc(C)cc3s2)nc(-c2ccccc2)c1C#N`: the growth with DU-145 prostate is 101%; with K-562 leukemia it was 86.5%; in the assay with MALME-3M melanoma, 103%; in the assay with MDA-MB-231 breast, 78%; in the assay with RXF 393 renal, 97.3%; in the assay on SF-268 CNS it was 88.5%. The growth in the assay with SF-295 CNS is 92.9%; in the assay on SF-539 CNS, 89.2%; with UACC-257 melanoma, 96.5%; in the assay with M14 melanoma it was 101%; in the assay on HCT-15 colon, 83.8%; with HT29 colon, 79.6%. In addition, the growth in the assay on SNB-75 CNS is 85.6%; with SNB-19 CNS it was 89.5%; with U251 CNS, 87.6%; in the assay on PC-3 prostate it was 67%; in the assay on SK-MEL-5 melanoma, 90.2%; in the assay with UACC-62 melanoma it was 67.9%. In addition, the values for the growth with LOX IMVI melanoma and in the assay on SK-MEL-28 melanoma were 98% and 103%, respectively.

Consider `COc1ccc(C(=O)/C=C/c2c(C(F)(F)F)nc3sccn23)cc1OC`, for which the growth in the assay on DU-145 prostate was -24.6% (active); with K-562 leukemia, -15.1% (active); in the assay with MALME-3M melanoma it was 71.4%; in the assay with MDA-MB-231 breast, 36.8%; in the assay on RXF 393 renal it was 39.1%; in the assay on SF-268 CNS, 15.4%. Moreover, the growth in the assay on SF-295 CNS was -9.31% (active); in the assay on SF-539 CNS, -5.52% (active); in the assay on UACC-257 melanoma it was 56.8%; in the assay with M14 melanoma, 28.5%; in the assay on HCT-15 colon, 24.6%; in the assay on HT29 colon, 12.3%. The growth in the assay with SNB-75 CNS is 14.3%; with SNB-19 CNS, 33%; in the assay with U251 CNS, 15.1%; with PC-3 prostate, 53.3%; in the assay on SK-MEL-5 melanoma it was 31.7%; with UACC-62 melanoma it was 20.6%. Besides, the growth in the assay with LOX IMVI melanoma was 5.55% (active); in the assay with SK-MEL-28 melanoma it was 52.7%.

Turning to `Cn1cc2c(c1)-c1nc(Nc3ccccc3)ncc1CC2`, the growth is 56.5% in the assay on DU-145 prostate; 85.2% with K-562 leukemia; 95.3% in the assay on MALME-3M melanoma; 67.4% in the assay with MDA-MB-231 breast; 62.4% in the assay with RXF 393 renal; 72.2% in the assay with SF-268 CNS. The growth in the assay on SF-295 CNS was 84.3%; in the assay on SF-539 CNS, 65.6%; with UACC-257 melanoma, 89.7%; with M14 melanoma, 55%; in the assay on HCT-15 colon, 45.9%; in the assay with HT29 colon it was 79.9%. Moreover, the growth with SNB-75 CNS is 75.7%; with SNB-19 CNS it was 69.4%; in the assay with U251 CNS, 59.7%; with PC-3 prostate, 58.5%; in the assay on SK-MEL-5 melanoma, 73.2%; with UACC-62 melanoma, 51.1%. Moreover, the figures for the growth in the assay with LOX IMVI melanoma and in the assay on SK-MEL-28 melanoma were 49.6% and 99.9%, respectively.

On to `Cc1nc2ccccc2n1CC1NC(=O)NC1=O` (centres undefined), for which the growth in the assay on DU-145 prostate was 110%; in the assay with K-562 leukemia, 99.9%; in the assay with MALME-3M melanoma it was 102%; in the assay with MDA-MB-231 breast, 102%; in the assay on RXF 393 renal, 103%; with SF-268 CNS it was 96.1%. The growth with SF-295 CNS was 107%; in the assay with SF-539 CNS, 99.4%; in the assay on UACC-257 melanoma, 99.1%; in the assay on M14 melanoma it was 105%; with HCT-15 colon it was 104%; in the assay with HT29 colon, 105%. For the same compound, the growth was 78.7% in the assay on SNB-75 CNS; 98.4% with SNB-19 CNS; 103% in the assay on U251 CNS; 96.2% with PC-3 prostate; 100% in the assay with SK-MEL-5 melanoma; 98.4% in the assay on UACC-62 melanoma. In addition, the growth was 95.6% in the assay on LOX IMVI melanoma and 99.4% with SK-MEL-28 melanoma.

On to `Cc1ccc(C2SCC(=O)N2Cc2ccccc2)cc1` (centres undefined), for which the growth is 118% with DU-145 prostate; 110% in the assay on K-562 leukemia; 93.3% in the assay on MALME-3M melanoma; 98.3% with MDA-MB-231 breast; 114% in the assay on RXF 393 renal; 115% in the assay with SF-268 CNS. In addition, the growth in the assay on SF-295 CNS is 95%; in the assay on SF-539 CNS, 109%; with UACC-257 melanoma it was 97.7%; in the assay with M14 melanoma it was 104%; with HCT-15 colon it was 100%; with HT29 colon, 96.9%. In addition, the growth is 95.1% with SNB-75 CNS; 98.9% with SNB-19 CNS; 97.6% in the assay with U251 CNS; 92.1% with PC-3 prostate; 105% in the assay with SK-MEL-5 melanoma; 91.7% in the assay with UACC-62 melanoma. Besides, the growth in the assay on LOX IMVI melanoma is 97.9%; in the assay with SK-MEL-28 melanoma it was 106%.

Regarding `Cc1c(C)c2c(c(C)c1OCC(=O)O)CC[C@@](C)(CCC[C@@H](C)CCC[C@@H](C)CCCC(C)C)O2`, the growth in the assay with DU-145 prostate is 6.97% [50 µM] (active); with K-562 leukemia, 6.54% [50 µM] (active); in the assay with MALME-3M melanoma, -35.8% [50 µM] (active); in the assay with MDA-MB-231 breast, -2.79% [50 µM] (active); in the assay with RXF 393 renal, -34.5% [50 µM] (active); in the assay on SF-268 CNS, -5.58% [50 µM] (active). The growth with SF-295 CNS is 35.8% [50 µM]; in the assay with SF-539 CNS, -7.25% [50 µM] (active); with UACC-257 melanoma it was 38.7% [50 µM]; with M14 melanoma, -19.2% [50 µM] (active); in the assay with HCT-15 colon, -28.5% [50 µM] (active); with HT29 colon, 6.19% [50 µM] (active). In addition, the growth was 67.6% [50 µM] in the assay with SNB-75 CNS; 17% [50 µM] with SNB-19 CNS; -30.3% [50 µM] (active) in the assay on U251 CNS; -16% [50 µM] (active) in the assay with PC-3 prostate; -77.1% [50 µM] (active) in the assay with SK-MEL-5 melanoma; -75.2% [50 µM] (active) in the assay with UACC-62 melanoma. The growth with LOX IMVI melanoma is -83.9% [50 µM] (active); in the assay with SK-MEL-28 melanoma, -15.1% [50 µM] (active).

As for `O=C(Nc1cccc(Oc2nnc(Cl)c3ccccc23)c1)Nc1ccc(Cl)c(C(F)(F)F)c1`, the growth in the assay with DU-145 prostate is -5.14% (active); in the assay on K-562 leukemia, -8.66% (active); with MALME-3M melanoma, -49.9% (active); in the assay on MDA-MB-231 breast, -57.3% (active); in the assay with RXF 393 renal, -62.3% (active); in the assay with SF-268 CNS, -32.2% (active). The growth in the assay with SF-295 CNS was -56.3% (active); with SF-539 CNS, -73.4% (active); with UACC-257 melanoma it was -68.4% (active); in the assay with M14 melanoma, -62.8% (active); in the assay with HCT-15 colon it was -64% (active); in the assay on HT29 colon, -75.9% (active). Also, the growth was -59.3% (active) in the assay on SNB-75 CNS; -5.9% (active) with SNB-19 CNS; -75.4% (active) in the assay with U251 CNS; -38.1% (active) with PC-3 prostate; -98.8% (active) with SK-MEL-5 melanoma; -82.5% (active) in the assay with UACC-62 melanoma. Further, the growth in the assay on SK-MEL-28 melanoma is -62.5% (active).

Regarding `COc1cccc(-c2nn(-c3ccccc3)cc2-c2ccnc(NCCNC(=O)Nc3cccc(C(F)(F)F)c3)c2)c1`, the growth with DU-145 prostate was 26.2%; in the assay with K-562 leukemia, 2.52% (active); in the assay on MALME-3M melanoma it was 51.2%; with MDA-MB-231 breast, -10% (active); in the assay with RXF 393 renal, 21.6%; with SF-268 CNS, 35.2%. Besides, the growth in the assay with SF-295 CNS was 27.6%; in the assay on SF-539 CNS, 57.7%; with UACC-257 melanoma, 27.6%; in the assay on M14 melanoma it was 7.52% (active); in the assay with HCT-15 colon, 6.17% (active); with HT29 colon, -43.6% (active). In addition, the growth in the assay with SNB-75 CNS was 46.3%; with SNB-19 CNS it was 36%; with U251 CNS, 19.9%; with PC-3 prostate it was 17.1%; in the assay on SK-MEL-5 melanoma it was 39.2%; with UACC-62 melanoma, -7.83% (active). Also, the growth is -77.3% (active) with LOX IMVI melanoma and 32.5% with SK-MEL-28 melanoma.

The record behind these values is PubChem BioAssay (NCI).
